Experimental data taken from PubChem BioAssay (Tox21).
Results filed as inconclusive are left out. Active and inactive are the calls of the source. Unless noted, calls follow the shape of the dose curve; as a rule, active = well fitted curve in the direction sought with a large enough effect in the repeat runs; inconclusive = weak or mixed curves; inactive = no such curve, though single readings can be large; an effect the other way counts as inactive or inconclusive.

What was measured:
[1] = biological target: Progesterone receptor (Homo sapiens) (UniProt P06401); test: qHTS assay to identify small molecule agonists of the progesterone receptor (PR) signaling pathway (AID 1346784; calls by dose curve; also: nearly all actives have a fitted effect of over 30% in size)
Sequence of Progesterone receptor (Homo sapiens) (P06401 whole entry, looked up): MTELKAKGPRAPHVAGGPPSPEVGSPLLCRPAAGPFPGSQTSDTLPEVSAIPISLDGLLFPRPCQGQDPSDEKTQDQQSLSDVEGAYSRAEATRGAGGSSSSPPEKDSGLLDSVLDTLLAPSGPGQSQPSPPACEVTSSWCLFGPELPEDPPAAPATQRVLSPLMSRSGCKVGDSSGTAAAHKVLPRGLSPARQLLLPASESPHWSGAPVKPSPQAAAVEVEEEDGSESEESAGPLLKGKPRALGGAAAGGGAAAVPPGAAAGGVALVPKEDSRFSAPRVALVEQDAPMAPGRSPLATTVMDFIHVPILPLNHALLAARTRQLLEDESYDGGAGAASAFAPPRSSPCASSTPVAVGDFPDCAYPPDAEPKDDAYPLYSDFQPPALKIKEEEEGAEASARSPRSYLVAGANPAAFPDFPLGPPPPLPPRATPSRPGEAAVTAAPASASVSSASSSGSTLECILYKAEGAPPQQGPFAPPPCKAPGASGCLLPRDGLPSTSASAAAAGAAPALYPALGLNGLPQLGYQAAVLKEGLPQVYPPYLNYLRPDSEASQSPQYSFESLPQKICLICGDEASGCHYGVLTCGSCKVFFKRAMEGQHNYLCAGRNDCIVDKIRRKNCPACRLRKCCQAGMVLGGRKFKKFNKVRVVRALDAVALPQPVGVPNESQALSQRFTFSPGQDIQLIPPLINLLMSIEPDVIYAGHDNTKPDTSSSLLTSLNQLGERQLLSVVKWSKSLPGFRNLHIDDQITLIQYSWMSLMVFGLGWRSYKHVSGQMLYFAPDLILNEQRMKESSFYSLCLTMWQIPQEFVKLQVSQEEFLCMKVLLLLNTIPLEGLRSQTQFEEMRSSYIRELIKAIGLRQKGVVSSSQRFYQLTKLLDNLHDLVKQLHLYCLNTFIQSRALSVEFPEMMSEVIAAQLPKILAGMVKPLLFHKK
How it was run: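 Agonist qHTS: compounds pinned onto 3,000 PR-UAS-bla HEK 293T cells per well in charcoal-stripped serum medium, 16hr at 37C, then beta-lactamase activity measured by LiveBLAzer FRET fluorescence after 2 hours at room temperature.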

[2] = biological target: Progesterone receptor (Homo sapiens) (UniProt P06401); test: qHTS assay to identify small molecule antagonists of the progesterone receptor (PR) signaling pathway (AID 1346795; active = well fitted inhibition curve with a large enough effect in the signal ratio in the repeat runs, not every such curve was filed as active; the % refers to the signal ratio)
How it was run: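 Antagonist mode with agonist R5020 at 1 nM final and 16 hr incubation at 37C. Reporter was beta-lactamase driven by UAS in HEK293T (PR-UAS-bla), 2% charcoal-stripped serum; signal from LiveBLAzer FRET substrate, 2 hr at room temperature.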

[3] = qHTS assay to identify small molecule antagonists of the progesterone receptor (PR) signaling pathway - cell viability counter screen (AID 1346798); also: series mostly up to about 92 µM; nearly all actives have a fitted effect of over 50% in size
How it was run: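 Cytotoxicity read as CellTiter-Glo luminescence (30 min, room temperature) in the same wells as the beta-lactamase readout. HEK293T PR-UAS-bla cells in charcoal-stripped 2% FBS received compound and R5020, then 16 h at 37C, 5% CO2.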

[4] = qHTS assay to identify small molecule antagonists of the TGF-beta/Smad signaling pathway - cell viability counter screen (AID 1346824); also: nearly all actives have a fitted effect of over 50% in size
How it was run: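 SBE-bla HEK 293T cells were plated overnight at 37 C, then given compounds in DMSO plus TGF-beta1 (added as 0.25 ng/mL solution) for 5 hr. After the bla read, CellTiter-Glo was added to the same wells and luminescence read after 30 min at room temperature.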

[5] = qHTS assay to identify small molecule agonists of the TGF-beta/Smad signaling pathway - cell viability counter screen (AID 1346829); also: top concentration of the series differs between compounds; nearly all actives have a fitted effect of over 45% in size
How it was run: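 Luminescence from CellTiter-Glo, read after a 30 min room-temperature incubation, gives cell viability of SBE-bla HEK 293T cells treated 5 hr with compounds at 37 C.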

[6] = qHTS assay to identify small molecule agonists of the TGF-beta/Smad signaling pathway (AID 1346859; active = well fitted activation curve with a large enough effect in the signal ratio in the repeat runs, not every such curve was filed as active; the % refers to the signal ratio; also: series mostly up to about 77 µM)
How it was run: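 Fluorescence (ex 405 nm; em 460 and 530 nm) was read 2 h after LiveBLAzer FRET substrate at RT. The preceding compound treatment of overnight-plated SBE-bla HEK293T cells lasted 5 h at 37 C.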

[7] = biological target: Thyrotropin-releasing hormone receptor (Homo sapiens) (UniProt P34981); test: qHTS assay to identify small molecule antagonists of the thyrotropin-releasing hormone receptor (TRHR) signaling pathway (AID 1346877; active = well fitted inhibition curve with a large enough effect in the repeat runs, not every such curve was filed as active; also: series mostly up to about 51 µM)
Sequence of Thyrotropin-releasing hormone receptor (Homo sapiens) (P34981 whole entry, looked up): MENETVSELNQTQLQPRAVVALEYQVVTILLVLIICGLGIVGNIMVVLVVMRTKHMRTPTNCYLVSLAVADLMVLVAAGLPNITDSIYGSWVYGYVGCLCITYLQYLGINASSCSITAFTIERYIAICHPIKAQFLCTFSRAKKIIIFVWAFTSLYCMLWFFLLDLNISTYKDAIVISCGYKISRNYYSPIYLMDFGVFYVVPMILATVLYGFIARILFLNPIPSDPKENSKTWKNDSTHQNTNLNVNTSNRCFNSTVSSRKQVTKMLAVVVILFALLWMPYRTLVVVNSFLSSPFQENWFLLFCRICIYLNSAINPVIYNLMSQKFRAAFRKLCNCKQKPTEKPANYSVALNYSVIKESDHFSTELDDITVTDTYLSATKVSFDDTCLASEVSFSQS
How it was run: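 Human TRHR in HEK293 cells; inhibition of the intracellular calcium rise triggered by 1 nM TRH was followed by fluorescence over 3 min. Compounds were run at 15 concentrations, three replicates each.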

[8] = biological target: Thyrotropin-releasing hormone receptor (Homo sapiens) (UniProt P34981); test: qHTS assay to identify small molecule agonists of the thyrotropin-releasing hormone receptor (TRHR) signaling pathway (AID 1346891; calls by dose curve; also: series mostly up to about 58 µM)
How it was run: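 Agonist-mode intracellular calcium readout: kinetic fluorescence over 3 min at 1 s intervals after compound addition to TRHR-HEK293 cells (18 h seeded, 2 h dye-loaded at 37 C). Fifteen concentrations, triplicates.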

[9] = Human pregnane X receptor (PXR) small molecule agonists, qHTS cell viability counter screen (AID 1346977); also: nearly all actives have a fitted effect of over 50% in size
How it was run: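 Same-well viability read: CellTiter-Fluor added after 23 hr compound exposure, fluorescence measured 1 hr later. Cells were PXR-Luc HepG2 seeded at 2,000/well in 5% charcoal-stripped FBS medium, rested 5 hr before dosing at 37 C.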

[10] = Caspase-3/7 induction in HepG2 cells by small molecules, qHTS assay (AID 1346978); also: nearly all actives have a fitted effect of over 15% in size
How it was run: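 Wild-type HepG2 cells (2,000/well) were settled 5 h at 37 C, 5% CO2, then exposed to compounds in DMSO for 17 h. Caspase-3/7 activity was read by luminescence 30 min after adding Caspase-Glo 3/7 reagent at room temperature.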

[11] = Caspase-3/7 induction in CHO-K1 cells by small molecules, qHTS cell viability counter screen (AID 1346979); also: nearly all actives have a fitted effect of over 35% in size; also: potency is read from the fitted curve at half-maximal effect
How it was run: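 Cytotoxicity counter screen: CellTiter-Fluor added to compound-treated wild-type CHO-K1 cells at 16 h (37C, 5% CO2), fluorescence measured 1 h later; same wells as caspase-3/7 measurement.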

[12] = Caspase-3/7 induction in HepG2 cells by small molecules, qHTS cell viability counter screen (AID 1346981); also: series mostly up to about 92 µM; nearly all actives have a fitted effect of over 30% in size
How it was run: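 The parent HepG2 line is plated at 2,000 cells per well and rested 5 hr before compound pinning from DMSO stocks. Following a 16-hr treatment at 37 C, a fluorogenic live-cell substrate (CellTiter-Fluor) reports viability after 1 hr.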

[13] = biological target: Nuclear receptor subfamily 1 group I member 2 (Homo sapiens) (UniProt O75469); test: Human pregnane X receptor (PXR) small molecule agonists, qHTS assay (AID 1346982); also: nearly all actives have a fitted effect of over 35% in size; also: potency is read from the fitted curve at half-maximal effect
Sequence of Nuclear receptor subfamily 1 group I member 2 (Homo sapiens) (O75469 whole entry, looked up): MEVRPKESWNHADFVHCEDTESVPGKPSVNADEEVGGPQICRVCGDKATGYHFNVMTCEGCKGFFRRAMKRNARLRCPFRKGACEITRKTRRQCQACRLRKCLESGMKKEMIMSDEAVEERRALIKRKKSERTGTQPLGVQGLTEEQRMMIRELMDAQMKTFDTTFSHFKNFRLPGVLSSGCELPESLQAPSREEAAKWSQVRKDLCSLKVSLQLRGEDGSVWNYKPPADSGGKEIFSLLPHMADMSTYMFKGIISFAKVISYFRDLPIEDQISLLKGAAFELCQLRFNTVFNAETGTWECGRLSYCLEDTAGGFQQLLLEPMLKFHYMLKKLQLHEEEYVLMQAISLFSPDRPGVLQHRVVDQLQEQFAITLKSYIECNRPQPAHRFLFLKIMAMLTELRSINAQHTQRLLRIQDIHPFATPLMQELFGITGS
How it was run: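 After plating in 5% charcoal-stripped FBS and a 5 hr rest, PXR-Luc HepG2 cells received compounds in DMSO. Following 24 hr at 37 C, ONE-Glo was added and light output read.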

[14] = biological target: Nuclear receptor subfamily 1 group I member 2 (Rattus norvegicus) (UniProt Q9R1A7); test: Rat pregnane X receptor (rPXR) activation by small molecules, qHTS assay (AID 1346983); settings: rPXR luciferase reporter cells, One-Glo luminescence, 24 h; max activation: stronger effect = higher value; also: nearly all actives have a fitted effect of over 20% in size
Sequence of Nuclear receptor subfamily 1 group I member 2 (Rattus norvegicus) (Q9R1A7 whole entry, looked up): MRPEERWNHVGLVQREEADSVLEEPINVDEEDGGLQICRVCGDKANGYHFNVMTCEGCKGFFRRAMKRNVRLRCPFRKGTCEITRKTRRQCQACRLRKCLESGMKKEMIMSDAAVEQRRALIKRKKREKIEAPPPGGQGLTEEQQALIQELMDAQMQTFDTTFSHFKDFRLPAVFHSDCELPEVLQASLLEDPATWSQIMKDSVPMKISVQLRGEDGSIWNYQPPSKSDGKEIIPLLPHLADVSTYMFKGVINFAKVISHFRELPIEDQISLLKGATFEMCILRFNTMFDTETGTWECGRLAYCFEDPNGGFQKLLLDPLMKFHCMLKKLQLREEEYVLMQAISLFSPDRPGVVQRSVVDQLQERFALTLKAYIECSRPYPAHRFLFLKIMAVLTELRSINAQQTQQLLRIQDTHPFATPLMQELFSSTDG
How it was run: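 Cell-based rPXR luciferase reporter assay, 2,000 cells per well, rested 5hr at 37 C before compound addition in DMSO, then 24 hr at 37 C. One-Glo reagent was added and luminescence read after 30 min at room temperature.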

[15] = biological target: Nuclear receptor subfamily 1 group I member 2 (Homo sapiens) (UniProt O75469); test: CYP3A4 induction through human pregnane X receptor (PXR) by small molecules, qHTS assay (AID 1346984); also: nearly all actives have a fitted effect of over 40% in size
How it was run: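 Human PXR activation is tracked via CYP3A4 promoter-luciferase in DPX-2 (HepG2) cells. Compounds treat cells for 24hr at 37C, and luminescence is read after One-Glo.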

[16] = biological target: Acetylcholinesterase (Homo sapiens) (UniProt P22303); test: Acetylcholinesterase (AChE) small molecule antagonists: colormetric cell-based qHTS assay (AID 1347395; calls by dose curve; also: nearly all actives have a fitted effect of over 30% in size)
Sequence of Acetylcholinesterase (Homo sapiens) (P22303 whole entry, looked up): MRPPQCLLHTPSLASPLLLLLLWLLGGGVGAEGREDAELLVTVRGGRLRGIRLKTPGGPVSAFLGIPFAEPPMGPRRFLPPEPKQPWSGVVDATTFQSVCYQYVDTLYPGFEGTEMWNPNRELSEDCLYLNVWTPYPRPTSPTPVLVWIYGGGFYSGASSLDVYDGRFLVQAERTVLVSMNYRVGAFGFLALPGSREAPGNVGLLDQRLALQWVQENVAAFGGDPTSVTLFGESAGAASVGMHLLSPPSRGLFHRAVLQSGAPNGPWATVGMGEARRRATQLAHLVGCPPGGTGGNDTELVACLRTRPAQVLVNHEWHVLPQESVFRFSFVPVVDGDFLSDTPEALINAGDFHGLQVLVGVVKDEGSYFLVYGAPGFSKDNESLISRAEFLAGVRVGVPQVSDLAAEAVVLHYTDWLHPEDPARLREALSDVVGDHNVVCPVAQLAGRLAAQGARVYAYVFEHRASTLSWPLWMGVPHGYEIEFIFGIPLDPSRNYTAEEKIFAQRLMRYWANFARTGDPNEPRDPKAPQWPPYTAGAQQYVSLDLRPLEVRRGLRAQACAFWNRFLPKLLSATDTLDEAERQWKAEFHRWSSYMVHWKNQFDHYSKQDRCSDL
How it was run: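 Colorimetric readout: DTNB quantifies thiocholine from acetylthiocholine hydrolysed by endogenous AChE of SH-SY5Y cells (2,000/well, plated overnight). Compound pretreatment 30 min, substrate incubation 90 min, both 37 C.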

[17] = biological target: Acetylcholinesterase (Homo sapiens) (UniProt P22303); test: Acetylcholinesterase (AChE) small molecule antagonists: enzyme-based qHTS assay (AID 1347397; calls by dose curve; also: nearly all actives have a fitted effect of over 55% in size); settings: Potency: AChE enzyme activity inhibition
How it was run: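 Tox21 library chemicals are tested in qHTS format against recombinant human AChE. The enzyme, dispensed at 50 mU/mL, sits with compound for 30 min at room temperature. A DTNB–acetylthiocholine cocktail follows, and colour is read after 10 min.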

[18] = Caspase-3/7 induction in CHO-K1 cells by small molecules, qHTS assay (AID 1346980); also: nearly all actives have a fitted effect of over 15% in size
How it was run: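 Wild-type cells were seeded at 1,500 per well and settled 5 hr at 37 C, 5% CO2, then exposed to DMSO-dissolved compounds for 17 hr. Caspase-Glo 3/7 reagent was added, and luminescence was read after 30min at room temperature.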

[19] = biological target: Nuclear receptor subfamily 1 group I member 2 (Homo sapiens) (UniProt O75469); test: Human pregnane X receptor (PXR) activation by small molecules, qHTS assay (AID 1346985); also: nearly all actives have a fitted effect of over 40% in size
How it was run: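 DPX-2 cells (HepG2 co-transfected with a PXR response element and a CYP3A4-promoter luciferase construct) were seeded at 2,000 per well, rested 5 hr at 37C, then exposed to DMSO-dissolved compounds for 24 hr. Activation was read as luciferase luminescence.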
% is scaled to controls: 0 for no effect and ±100 for the full control effect.

CC(C)NCC(O)c1ccccc1Cl (stereo not drawn)
inactive: Potency [1] | Potency [2] | Potency [3] | Potency [4] | Potency [5] | outcome [6] | Potency [7] | Potency [8] | Potency [9] | Potency [10] | Potency [11] | Potency [12] | Potency [13] | max activation [14] 1.03% | Potency [15] | Potency [16] | Potency [17]

CC(=O)[O-].CC(=O)[O-].CC(=O)[O-].[Sb+3]
inactive: activation [1] 3.93% [at 3.27 µM] | activity change, negative = inhibition [2] -5.92% [at 3.27 µM] | activity change, negative = cytotoxicity [3] 10.2% [at 3.27 µM] | viability change, negative = cytotoxic [4] -1.18% [at 2.72 µM] | activity change, negative = cytotoxicity [5] 2.52% [at 2.72 µM] | activation [6] -3.71% [at 2.72 µM] | activity change, negative = cytotoxicity [9] 2.16% [at 3.27 µM] | caspase activation [10] 1.01% [at 3.27 µM] | activity change, negative = cytotoxicity [11] 4.75% [at 3.27 µM] | activity change, negative = cytotoxicity [12] -0.0636% [at 3.27 µM]

CC(=O)O.CC(=O)O.CC(=O)O.CC(=O)O.CC(=O)O.CC(=O)O.CC(=O)O.O.O.[Cr].[Cr].[Cr]
inactive: Potency [1] | Potency [2] | Potency [3] | Potency [5] | outcome [6] | Potency [9] | Potency [10] | Potency [11] | Potency [18] | Potency [12]

CCCC[N+]1(C)CCCC1 (tested in a mixture with another compound)
inactive: Potency [1] | Potency [2] | Potency [3] | Potency [4] | Potency [5] | outcome [6] | Potency [10] | Potency [18]
active: Potency [11] 61.9 µM | Potency [13] 69.4 µM

CC(=O)C(Cl)C(=O)N(C)C (stereo not drawn)
inactive: Potency [1] | Potency [2] | Potency [3] | Potency [5] | outcome [6] | Potency [7] | Potency [8] | Potency [9] | Potency [10] | Potency [18] | Potency [12] | Potency [16] | Potency [17]

CNC(C)(C)Cc1ccccc1
inactive: Potency [1] | Potency [2] | Potency [3] | Potency [4] | Potency [5] | outcome [6] | Potency [9] | Potency [10] | Potency [11] | Potency [12] | Potency [13] | max activation [14] -0.549% | Potency [15] | Potency [19] | Potency [16] | Potency [17]

COCCC#N
inactive: Potency [1] | Potency [2] | Potency [3] | Potency [4] | Potency [5] | outcome [6] | Potency [9] | Potency [10] | Potency [11] | Potency [18] | Potency [12] | Potency [13] | Potency [16] | Potency [17]

O=NN(CCO)CCO
inactive: Potency [1] | Potency [2] | Potency [3] | Potency [4] | Potency [5] | outcome [6] | Potency [9] | Potency [10] | Potency [11] | Potency [12] | Potency [13] | Potency [16] | Potency [17]
